A selection: hits, their analogues and other compounds. The true share with any hit is near 3.9%.
PHOSPHO1 inh: PHOSPHO1 (human) inhibition | Q8TCT1 | recombinant PHOSPHO1, absorbance phosphatase assay | inhibition, % at 13.3 µM | actives 1.1% (n = 290,000) | AID 1565; in the data active = inhibition above about 60%
Target sequence (Q8TCT1 whole entry, looked up): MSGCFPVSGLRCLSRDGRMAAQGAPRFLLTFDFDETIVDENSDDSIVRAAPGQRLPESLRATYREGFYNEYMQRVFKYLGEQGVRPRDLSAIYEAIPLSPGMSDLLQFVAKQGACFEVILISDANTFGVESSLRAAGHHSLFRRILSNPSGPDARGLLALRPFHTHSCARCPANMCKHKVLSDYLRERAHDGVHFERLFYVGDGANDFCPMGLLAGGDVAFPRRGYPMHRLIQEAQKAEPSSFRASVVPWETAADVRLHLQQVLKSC
SKKanGAS inh: blocks kanamycin growth of S. pyogenes SKKanGAS strain; actives 1.3% (n = 300,000); inhibition, % at 7.5 µM; BacTiter-Glo, 6 h;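 active = mean replicate score, as percent of positive control median, at least 50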;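 also: strain carries kanamycin resistance gene driven by streptokinase promoter and grows in 40 µg/ml kanamycin; loss of luminescence reflects streptokinase promoter inhibition or plain growth inhibition; 0% = median of DMSO wells and 100% = positive control at its reference dose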
Rtt109 Vps75: C. albicans Rtt109 histone acetyltransferase inhibition. AID 540336. Q5AAJ8. purified Rtt109/Vps75, ThioGlo CoA-SH fluorescence, 4 h. actives 0.16% (n = 330,000). inhibition, % at 34.9 µM;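 active = inhibition of at least 50% in every replicate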
Target sequence (Q5AAJ8 whole entry, looked up): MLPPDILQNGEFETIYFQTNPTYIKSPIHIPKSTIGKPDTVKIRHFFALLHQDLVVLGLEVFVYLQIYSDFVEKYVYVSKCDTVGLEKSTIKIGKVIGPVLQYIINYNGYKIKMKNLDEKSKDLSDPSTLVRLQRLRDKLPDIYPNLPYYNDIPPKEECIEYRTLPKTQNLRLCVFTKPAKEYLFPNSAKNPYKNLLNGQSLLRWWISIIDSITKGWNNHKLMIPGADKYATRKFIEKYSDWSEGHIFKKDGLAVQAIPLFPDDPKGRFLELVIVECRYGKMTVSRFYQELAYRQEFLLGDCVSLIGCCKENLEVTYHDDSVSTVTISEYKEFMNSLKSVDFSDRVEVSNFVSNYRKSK
Platelet DG rel: platelet dense granule release activity | human platelet-rich plasma, SFLLRN dense granule ATP release, luminescence | inhibition, %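 (compounds screened at 7.5 µM in platelet-rich plasma)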 | actives 0.22% (n = 300,000) | AID 1663;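 active = mean replicate score, as percent of positive control, at or above 50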
WT yeast gro inh: growth inhibition of WT yeast, mitochondrial fusion screen. actives 2.1% (n = 190,000). inhibition, % at 10 µM. mitochondrial fusion phenotypic screen, WT strain. AID 1362; in the data active = inhibition above about 58%; tested in S. cerevisiae
TPT1 inhibitor: blocks Candida albicans tRNA 2'-phosphotransferase | recombinant caTPT1, FP RNA substrate dephosphorylation | inhibition, % at 5 µM | actives 0.81% (n = 300,000);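 active = inhibition above the mean of all tested compounds plus 3 SD, set per screening campaign, cut at about 24% in these data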;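 also: plate controls were DMSO alone for no effect and ferristatin control at 100 nM for full effect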
Numbers without * were called inactive.

Results for CCc1nnc(NC(=O)c2cccc(C(=O)Nc3nnc(CC)s3)n2)s1 ?
PHOSPHO1 inh: -1.3; SKKanGAS inh: 99.0*; Rtt109 Vps75: 5.1; Platelet DG rel: -7.2; WT yeast gro inh: 63.1*; TPT1 inhibitor: -7.2

Results for CC(C)(C)c1nnc(N/N=C/c2cc(Br)ccc2O)n(N)c1=O ?
PHOSPHO1 inh: 4.4; SKKanGAS inh: 78.0*; Rtt109 Vps75: -32.8; Platelet DG rel: 13.9; WT yeast gro inh: 16.3; TPT1 inhibitor: -4.6

Results for CCN1c2ccccc2S(=O)(=O)c2ccccc21 ?
PHOSPHO1 inh: 47.9; SKKanGAS inh: 2.5; Rtt109 Vps75: -2.3; Platelet DG rel: -7.6; TPT1 inhibitor: -3.4

Results for CCOC(=O)c1c(CNCCN(CC)CC)n(C)c2cc(Br)c(OC)cc12 ?
PHOSPHO1 inh: -77.5; SKKanGAS inh: 2.1; Rtt109 Vps75: 65.4*; Platelet DG rel: -0.4; WT yeast gro inh: 4.7; TPT1 inhibitor: -1.2

How did N#CC(C(=O)NC1CCCCC1)c1nc2ccccc2nc1N1CCOCC1 (centres undefined) do in these assays?
PHOSPHO1 inh: -0.2

What do the screens show for `C=CCSc1nnc(-c2cc3c(s2)-c2ccccc2CC3)o1`?
PHOSPHO1 inh: -21.9; SKKanGAS inh: -20.7; Rtt109 Vps75: -13.4; Platelet DG rel: -16.8; WT yeast gro inh: 65.7*; TPT1 inhibitor: -5.0

What do the screens show for `CCN(CC)CCn1c(SCC(=O)Nc2cccc(OC)c2)nc2c(sc3ccccc32)c1=O`?
PHOSPHO1 inh: -5.1; SKKanGAS inh: 11.7; Rtt109 Vps75: 8.8; Platelet DG rel: -4.7; WT yeast gro inh: 22.0; TPT1 inhibitor: -0.2

How did CNC(=O)/C(C#N)=C1/SC(Cc2ccc(F)cc2)C(=O)N1c1ccccc1 (centres undefined) do in these assays?
PHOSPHO1 inh: 28.2; SKKanGAS inh: -2.4; Rtt109 Vps75: 7.3; Platelet DG rel: -18.4; TPT1 inhibitor: -4.7

Results for Cc1cccc(NC(=O)CN2C(=O)N/C(=C/c3cc(C)n(C(C)C)c3C)C2=O)c1 ?
PHOSPHO1 inh: 5.0; SKKanGAS inh: 18.6; Rtt109 Vps75: -4.8; Platelet DG rel: -8.2; WT yeast gro inh: -19.4; TPT1 inhibitor: 7.0

What do the screens show for `CCOc1ccc2nc(SCC(=O)c3ccc(Cl)s3)sc2c1`?
PHOSPHO1 inh: 62.3*; SKKanGAS inh: 1.1; Rtt109 Vps75: 3.6; Platelet DG rel: 6.5; WT yeast gro inh: 5.4; TPT1 inhibitor: 23.2

How did O=C(O)CN1C(=O)/C(=C\c2cc(Br)ccc2OCc2ccccc2F)SC1=S do in these assays?
PHOSPHO1 inh: 41.5; SKKanGAS inh: 68.1*; Rtt109 Vps75: 0.9; Platelet DG rel: 6.0; TPT1 inhibitor: -3.3

What do the screens show for `COC(=O)c1ccc(NC(=O)C(=O)c2cccn2C)cc1`?
PHOSPHO1 inh: 35.8; SKKanGAS inh: 24.0; Platelet DG rel: 73.2*; WT yeast gro inh: 42.4; TPT1 inhibitor: -2.0

Results for O=C(c1ccc(Cl)cc1)N1CCN(CCc2ccccn2)CC1 ?
PHOSPHO1 inh: 43.7; SKKanGAS inh: 0.8; Rtt109 Vps75: 4.5; Platelet DG rel: -2.0

What do the screens show for `Cc1nn(C)c(Cl)c1CN1CCC(CO)(CCOc2ccccc2)CC1`?
PHOSPHO1 inh: 10.2; SKKanGAS inh: -2.4; Rtt109 Vps75: -3.7; Platelet DG rel: 2.4; WT yeast gro inh: -0.1; TPT1 inhibitor: 0.3

How did O=C(O)c1ccc(N/N=C/c2ccncc2)cc1 do in these assays?
PHOSPHO1 inh: 42.2; SKKanGAS inh: 2.4; Rtt109 Vps75: -6.4; Platelet DG rel: 10.1; TPT1 inhibitor: -0.2

How did Cc1cc2oc(=O)cc(CN3CCCCC3)c2cc1C do in these assays?
PHOSPHO1 inh: 36.0; SKKanGAS inh: -0.8; Rtt109 Vps75: 1.9; Platelet DG rel: 1.4; TPT1 inhibitor: 1.1

What do the screens show for `Cc1ccc(C)c(C(=O)COC(=O)c2cc([N+](=O)[O-])ccc2NCCO)c1`?
PHOSPHO1 inh: -26.4; SKKanGAS inh: -9.7; Rtt109 Vps75: -8.1; Platelet DG rel: -7.5; WT yeast gro inh: 60.1*; TPT1 inhibitor: 0.3

Results for CCOC(=O)c1c(C)[nH]c(C)c1S(=O)(=O)NC(CC)CN1CCOCC1 (centres undefined) ?
PHOSPHO1 inh: 64.9*; SKKanGAS inh: 0.6; Rtt109 Vps75: 4.6; Platelet DG rel: -1.5; TPT1 inhibitor: -2.1

Results for Cc1nn(C(C)(C)C)c(OC(=O)c2ccco2)c1Sc1ccccc1 ?
PHOSPHO1 inh: -28.1; SKKanGAS inh: 0.9; Rtt109 Vps75: 3.9; Platelet DG rel: -1.6; WT yeast gro inh: -22.1; TPT1 inhibitor: 0.3

Results for Cc1nc(N2CCCCC2)c2c(C)c(C(=O)Nc3cccc(C(F)(F)F)c3)sc2n1 ?
PHOSPHO1 inh: -9.9; SKKanGAS inh: 42.8; Rtt109 Vps75: -10.1; Platelet DG rel: 21.1; WT yeast gro inh: 70.1*; TPT1 inhibitor: 0.6

How did O=C(NCc1cccc(Cl)c1)C1CCC(=O)N(CCCN2CCCC2=O)C1 (centres undefined) do in these assays?
PHOSPHO1 inh: 41.4; SKKanGAS inh: -0.7; Rtt109 Vps75: 4.7; Platelet DG rel: -1.1; TPT1 inhibitor: -2.8

What do the screens show for `Cc1cccc2cc(COC(=O)c3cccnc3)c(=O)[nH]c12`?
PHOSPHO1 inh: 78.4*; SKKanGAS inh: -2.5; Rtt109 Vps75: -4.0; Platelet DG rel: -1.5; WT yeast gro inh: -7.0; TPT1 inhibitor: -4.7

Results for CCOc1ccc(-c2nc(N)ncc2Oc2ccccc2Br)c(O)c1 ?
PHOSPHO1 inh: -13.6; SKKanGAS inh: 11.4; Rtt109 Vps75: 5.9; Platelet DG rel: -3.0; WT yeast gro inh: 92.0*; TPT1 inhibitor: 0.1

Results for Cc1ccccc1C(=O)NNC(=S)NC(=O)c1cccs1 ?
PHOSPHO1 inh: 23.5; SKKanGAS inh: 68.6*; Rtt109 Vps75: 2.2; Platelet DG rel: -0.3; TPT1 inhibitor: 0.7

What do the screens show for `CCN(CC)c1ccc(C(=O)NNC(=O)CN2C(=O)NC(C)(c3ccccc3)C2=O)cc1` (centres undefined)?
Rtt109 Vps75: 3.0

How did CCNc1ccc2noc3c2c1C(=O)c1ccccc1-3 do in these assays?
PHOSPHO1 inh: 3.9; SKKanGAS inh: 13.0; Rtt109 Vps75: -1.0; Platelet DG rel: 7.5; WT yeast gro inh: 45.6; TPT1 inhibitor: -37.0

Results for CCCCN(C(=O)CSCC(=O)Nc1ccc(OC)cc1)c1c(N)n(CC(C)C)c(=O)[nH]c1=O ?
Rtt109 Vps75: 30.2

What do the screens show for `O=C(COC(=O)Cc1c(Cl)cccc1Cl)Nc1ccccc1-c1ccccc1`?
PHOSPHO1 inh: -4.5; SKKanGAS inh: -3.6; Rtt109 Vps75: 13.6; Platelet DG rel: 0.7; WT yeast gro inh: 80.6*; TPT1 inhibitor: 0.0

Results for CC1(C(=O)CSc2ncn[nH]2)CCC(=O)O1 (centres undefined) ?
PHOSPHO1 inh: 92.8*; SKKanGAS inh: -6.2; Platelet DG rel: -5.5; WT yeast gro inh: -6.9; TPT1 inhibitor: 1.6

Results for COc1ccc(Cl)cc1S(=O)(=O)N1CCN(Cc2ccc3c(c2)OCO3)CC1 ?
PHOSPHO1 inh: 5.5; Rtt109 Vps75: 2.5; Platelet DG rel: 8.1; WT yeast gro inh: 65.4*; TPT1 inhibitor: 0.5

Results for CCOc1ccc(NC(=S)N(CCCN2CCCC2)Cc2cccn2Cc2ccc(Cl)cc2)cc1 ?
PHOSPHO1 inh: 8.6; SKKanGAS inh: -16.0; Rtt109 Vps75: 14.6; Platelet DG rel: 0.5; WT yeast gro inh: 70.7*; TPT1 inhibitor: -0.3

Bioassay records deposited in PubChem BioAssay by several laboratories.
